# Measured values published in publication PMC4552634, “A New Set of Chemical Starting Points with Plasmodium falciparum Transmission-Blocking Potential for Antimalarial Drug Discovery” (PLoS ONE, 2015).
# Where two headings read alike, the source gives them in different places. Hit rate of the full screen: of about 13,000 compounds, about 3,200 (25%) showed an effect of 50% or more. Some of the results follow.
# System: P. falciparum stage V gametocytes
# Design: BacTiter-Glo ATP luminescence viability of purified stage V gametocytes in 384-well plates, per cent inhibition versus DMSO
# Details: 48 h, 5 µM, inhibitor
Structure (SMILES),% Inhibition,% Inhibition (% Inhibition)
CCOC(=O)c1cnc2cc(N3CCCC3)c(Cl)cc2c1OCC [TCMDC-131990],37.97%,–
Cc1nc(Nc2ccncc2)cc(-c2ccncc2)n1 [TCMDC-124589],-12.99%,–
CCc1c(CCNCCCCCCNCCc2ccc([N+](=O)[O-])cc2)ccc(OC)c1OC [TCMDC-132066],101.3%,–
CNCCNCc1ccc(-c2ccc(-c3nc4ccc(F)cc4[nH]3)cc2)cc1 [TCMDC-132832],83.07%,–
COc1c(C2CCN(CCCCNC(=O)c3ccc(-c4ccc(Cl)cc4)c(O)c3)CC2)ccc2c1CCCC2 [TCMDC-134282],111.5%,–
COc1ccc(Nc2ncc3c(-c4cccc(NC(=O)Cc5ccncc5)c4)c[nH]c3n2)cc1OC [TCMDC-135286],-39.63%,–
Cc1cccc(C)c1CNc1ccnc2ccccc12 [TCMDC-132169],-38.56%,–
O=C(c1cc(-c2cccs2)[nH]n1)N1CCN(S(=O)(=O)c2ccc(Cl)cc2)CC1 [TCMDC-124702],54.51%,–
COc1ccc2ncc(Cl)c(N3CCC(CCNCc4ccc5c(n4)NC(=O)CS5)CC3)c2c1.Cl [TCMDC-141958],0.05948%,–
CC(Cc1ccc(OCCN2CCN(c3ccccc3)CC2)cc1)NCC(O)c1cccc(Cl)c1F (stereo not drawn) [TCMDC-131531],24.37%,–
O=C(NCc1ccccc1)c1nn(CCCN2CCC(N3CCCC3)CC2)cc1-c1ccc(Cl)c(Cl)c1 [TCMDC-141728],73.12%,–
CN(C)c1cc(NC(=O)Nc2ccc(SC(F)(F)F)cc2)c2ccccc2n1 [TCMDC-123994],86%,–
CCN(CC)CC#Cc1ccc2[nH]c(C)c(Cl)c(=O)c2c1 [TCMDC-136162],0.7622%,–
Cc1nc2sccn2c1C(=O)NCCc1ccccc1Cl [TCMDC-136538],1.524%,–
Nc1nc(Nc2cccc(Cl)c2)ncc1C(=O)NCc1ccncc1 [TCMDC-135688],0.6434%,–
CC(C)(CNCc1cccc(Oc2ccccc2)c1)c1nc(-c2ccc(Cl)c(O)c2)c(-c2ccnc(N)n2)[nH]1 [TCMDC-141167],23.98%,–
O=C(NCCN1CCOCC1)c1ccc(O)c(-c2cccc(C(F)(F)F)c2)c1 [TCMDC-140162],21.52%,–
C[C@@H](Nc1nc(NCc2ccccc2)c2sccc2n1)c1ccccc1 [TCMDC-136500],-1.002%,–
Cc1nc2c(=O)sc3ccccc3c2n1Cc1ccccc1 [TCMDC-125754],-11.8%,–
CCCCCCC(N)c1ccc(OCCCOc2ccc(C(N)CCCCCC)cc2)cc1 (stereo not drawn) [TCMDC-137621],121.4%,–
O=c1cc(NCCCNCc2scc(I)c2I)[nH]c2ccccc12 [TCMDC-140908],-12.68%,–
Cc1ccccc1C1CCN(C2CCC(NC(=O)c3cc(-c4ccc(Cl)cc4)cs3)CC2)CC1 (stereo not drawn) [TCMDC-133529],65.99%,–
COc1ccc(CN2CCC(CNCCc3ccccc3Cl)CC2)cc1 [TCMDC-141343],21.62%,–

Structure (SMILES),% Inhibition,% Inhibition (% Inhibition)
Cc1cc(N2CCCC2)nc(Nc2ccc(NC(=O)c3ccccc3C)cc2)n1 [TCMDC-124711],-8.542%,–
c1cncc(Oc2ccc(Nc3ccnc4cc(-c5cccc(CN6CCOCC6)c5)ccc34)cc2)c1 [TCMDC-138490],-4.813%,–
COc1ccc(NC(=O)[C@H](CC(C)C)Nc2cc(C)nc(NCCOc3ccccc3)n2)cc1 [TCMDC-134760],36.25%,–
COc1ccc2nccc([C@@H](O)CN3CCC(NCCOc4ccccc4C(F)(F)F)CC3)c2c1 [TCMDC-140713],37.87%,–
CN1CCCC1CCNC(=O)[C@H](CC1CCCCC1)NC(=O)c1ccc(O)c(-c2ccc(Cl)c(Cl)c2)c1 (stereo partly drawn) [TCMDC-140855],48.17%,–
Clc1ccc(-n2cnc3c(Nc4ccc(Oc5ccccc5)cc4)ncnc32)cc1Cl [TCMDC-138209],88.06%,–
CN1CCc2cc(NS(=O)(=O)c3ccc(-c4ccc(Cl)cc4)cc3)c(OCCCN3CCCCC3)cc2CC1 [TCMDC-141754],108.9%,–
O=c1[nH]c2c(c(O)c1[N+](=O)[O-])CCC2 [TCMDC-131385],-1.405%,–
CCOc1cccc(C2c3c(oc4ccccc4c3=O)C(=O)N2CCN(CC)CC)c1 (stereo not drawn) [TCMDC-124476],-6.195%,–
Fc1ccccc1-c1cc(Nc2ccncc2)nc(-c2cccnc2)n1 [TCMDC-125415],17.65%,–
O=C(Nc1cccc(CN2CCCN(Cc3ccccc3)CC2)c1)c1ccc(-c2ccccc2)cc1 [TCMDC-134589],-25.71%,–
CC(C)(CNC(=O)[C@@H]1CCCN(CCOc2ccc(F)c(F)c2)C1)c1nc(-c2ccc(Cl)c(O)c2)c(-c2ccncc2)[nH]1 [TCMDC-141137],11.15%,–
CCOc1cc2c(cc1OCC)C(c1cc(OC)c(O)cc1Cl)NCC2 (stereo not drawn) [TCMDC-124488],-19.03%,–
COc1ccc2nccc([C@@H](O)CN3CCC(NCc4nc5c(cc4Cl)SCC(=O)N5)C(F)C3)c2c1 (stereo partly drawn) [TCMDC-141717],–,2.766%
COc1cc(NCCCNC(=O)c2cc3c(Cl)cc(Cl)cc3[nH]2)nc2ccccc12 [TCMDC-140360],30.45%,–
COCCNCc1ccc(-c2cccc(CNC3CCN(Cc4ccccc4)CC3)c2)cc1 [TCMDC-140482],107.8%,–
CC(C)c1nc(N2CCN(C(=S)NCc3ccccc3)CC2)c(C#N)c2c1COC(C)(C)C2 [TCMDC-124093],85.74%,–
CN1CCN(CCCN(Cc2csc(-c3ccc(CNCc4ccccc4)cc3)n2)C(=O)Nc2ccc3ccccc3c2)CC1 [TCMDC-141642],43.35%,–
Cc1n[nH]c2ccc(-c3ccc4nccc(N5CCC(N)CC5)c4c3)cc12 [TCMDC-134315],105.4%,–
COc1ccc2nccc(NC(=O)N3CCC(NCc4cc5ccccc5[nH]4)CC3)c2n1 [TCMDC-140671],-10.57%,–
CN1CCN(c2ccc(Nc3ncc(C#N)c(Nc4ccccc4C(N)=O)n3)cc2)CC1 [TCMDC-134116],-62.53%,–
O=C(N[C@@H](CC1CCCCC1)C(=O)NCc1cccc(C(F)(F)F)c1)c1ccc(O)c(-c2ccc(Cl)c(Cl)c2)c1 [TCMDC-140836],10.47%,–
COC(=O)CNC(c1ccccc1)c1cc(Br)ccc1NC(=O)c1ccccc1Br (stereo not drawn) [TCMDC-124194],56.77%,–

Structure (SMILES),% Inhibition,% Inhibition (% Inhibition)
CCCCCCCCS(=O)(=O)NCCCC1CCN(CCCCCNC(=O)C=Cc2ccc(Cl)c(Cl)c2)CC1 [TCMDC-139588],108.5%,–
Cc1ccc2c(OCCN3CCC(Cc4cc5c(cc4F)OCC(=O)N5)CC3)cc(F)cc2n1 [TCMDC-141447],-8.259%,–
Cc1cc(N2CCOCC2)nc(Nc2ccc(NC(=O)c3cccc4ccccc34)cc2)n1 [TCMDC-124962],3.103%,–
COc1cccc(NC(=O)Cn2c(C)c(C#N)c3ccccc32)c1 [TCMDC-125424],84.65%,–
Cc1cc(Cl)ccc1N(Cc1ccccc1)c1ccnc(Cl)n1 [TCMDC-138722],-10.33%,–
Cc1cccc(C(=O)N2CCN(Cc3cccc(NC(=O)c4ccco4)c3)CC2)c1 [TCMDC-136323],80.03%,–
CC(C)COc1ccc(C(O)C(CN2CCCCC2)c2ccccc2)cc1 (stereo not drawn) [TCMDC-124253],31.95%,–
Cn1cncc1CCCN(Cc1ccc(-c2ccc(C(F)(F)F)cc2)cc1)C(=O)Cn1c(CCc2cccc(F)c2F)cc(=O)c2cccnc21 [TCMDC-141502],-3.632%,–
c1ccc2cc3c(Nc4ccc(N5CCCCC5)cc4)ccnc3cc2c1 [TCMDC-123505],-37.48%,–
Cc1nc2ccc3nc(NC(=O)c4ccno4)sc3c2s1 [TCMDC-124989],-34.07%,–
CN1CCC(Oc2ccc(CN3CC[C@H](NC(=O)c4cc(F)cc(F)c4)C3)c3ccccc23)C1 (stereo partly drawn) [TCMDC-135275],57.07%,–
Cc1cccc2nc(-c3cccc(-c4ccc(CNCc5cccc(N)c5)cc4)c3)[nH]c12.O=C(O)C(F)(F)F [TCMDC-132930],-5.493%,–
Cc1cccc(-c2ccc3c(c2)CC(NCc2cccc(-n4ccnc4)c2)C3)c1 (stereo not drawn) [TCMDC-134831],2.381%,–
CCCCCn1c(Sc2ccc(C#N)c([N+](=O)[O-])c2)nnc1-c1ccccc1 [TCMDC-135606],38.34%,–
CCc1sc(N2CCC(C)CC2)nc1C(=O)Nc1ccc(F)cc1C(F)(F)F [TCMDC-134663],-1.278%,–
CC1CCC2(CC1)NC(N)=NC(=N)N2OCCCCCCCCO (stereo not drawn) [TCMDC-131600],80.95%,–
O=C(O)C(F)(F)F.O=C1CCCN1CCCNCc1cccc(-c2cccc(-c3nc4cc(C(F)(F)F)ccc4[nH]3)c2)c1 [TCMDC-132754],-20.15%,–
COc1ccc(F)cc1-c1cccc(CNC2CCN(CC3Cn4c(=O)ccc5ccc(F)c3c54)CC2)c1 (stereo not drawn) [TCMDC-134406],-45.9%,–
CCOC(=O)N(C)/N=C/[C@H](CCc1ccccc1)NC(=O)[C@H](CC(C)C)NC(=O)c1cc2cccc(OC)c2o1 [TCMDC-136018],75%,–
CCCCCC1c2[nH]c3ccccc3c2CCN1C(=O)OCc1ccccc1 (stereo not drawn) [TCMDC-134554],-7.791%,–
COc1ccc(C(=O)Nc2cc(Cl)c3c(c2)C2CCCN2CC3)cc1C(F)(F)F (stereo not drawn) [TCMDC-139417],-51.32%,–
CCN(CC)C(=O)C(=O)c1c[nH]c2ccc(Cl)cc12 [TCMDC-131976],21.68%,–
NCC1CCCN1Cc1cccc(-c2cccc(-c3nc4ccc(F)cc4[nH]3)c2)c1 (stereo not drawn) [TCMDC-133001],98.63%,–
